High-throughput results from PubChem.
VDR inhibitor: vitamin D3 receptor (human) inhibition; hit rate 0.93% among 400,000; VDR-SRC2-3 peptide fluorescence polarization, 2 h; P11473; Potency, µM, usual class: inhibitors
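Two reagent solutions held at 4 deg C in the dark were dispensed, compounds pinned at 23 nl, and the mixture incubated 2 h at room temperature. Read-out: fluorescence polarization of VDR–SRC2-3 peptide binding.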
G9a block: inhibitors of human histone lysine methyltransferase G9a. Q96KQ7. G9a H3K9 monomethylation, AlphaScreen, 2 h. Potency, µM (series often up to 102 µM), most hits filed as inhibitors. hit rate 8.8% among 350,000; also: nearly all actives have a fitted effect of over 75% in size
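G9a (20 nM) was preincubated 15 min with compound, then reacted 2 h at room temperature with 500 nM biotin-H3K9 peptide and 20 µM SAM. Monomethyl-H3K9 detected by AlphaScreen using anti-H3K9me1 antibody.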
Glioma ERSR ind: ER stress response induction in glioma; Potency, µM, actives largely listed as activators; U87-MG GRP78 promoter luciferase reporter, 16 h; hit rate 0.02% among 420,000; AID 602332; also: series mostly up to about 76 µM; nearly all actives have a fitted effect of over 35% in size
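Stably transfected U87-MG human glioma cells carrying a GRP78-based luminescent sensor were seeded at 1000 cells/well, pin-dosed with compounds and incubated 16 h. Luciferase reagent was then added, and end-point luminescence was read after 10 min at room temperature.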
Sfp inh: inhibitors of Bacillus subtilis Sfp phosphopantetheinyl transferase; hit rate 3.5% among 310,000; Q9F4F7; Biochemical Sfp PPTase activity, qHTS; Potency, µM, most hits filed as inhibitors;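 also: the enzyme is Sfp with the accession as filed and its product quenches rhodamine fluorescence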
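Fluorescence-quenching assay: 15 nM Sfp-PPTase preincubated 15 min at room temperature with compound, then 5 uM rhodamine-CoA and 12.5 uM BHQ-2-labelled YbbR peptide added. Fluorescence (ex 525/em 598 nm) read at start and after 30 min; difference gives rate.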
ALOX12 inh: inhibitors of human 12S-lipoxygenase ALOX12 | Potency, µM (series often up to 108 µM), actives largely listed as inhibitors | hit rate 1.1% among 580,000 | AID 1671190 | purified 12hLO, xylenol orange hydroperoxide absorbance | P18054
Target sequence (P18054 whole entry, looked up): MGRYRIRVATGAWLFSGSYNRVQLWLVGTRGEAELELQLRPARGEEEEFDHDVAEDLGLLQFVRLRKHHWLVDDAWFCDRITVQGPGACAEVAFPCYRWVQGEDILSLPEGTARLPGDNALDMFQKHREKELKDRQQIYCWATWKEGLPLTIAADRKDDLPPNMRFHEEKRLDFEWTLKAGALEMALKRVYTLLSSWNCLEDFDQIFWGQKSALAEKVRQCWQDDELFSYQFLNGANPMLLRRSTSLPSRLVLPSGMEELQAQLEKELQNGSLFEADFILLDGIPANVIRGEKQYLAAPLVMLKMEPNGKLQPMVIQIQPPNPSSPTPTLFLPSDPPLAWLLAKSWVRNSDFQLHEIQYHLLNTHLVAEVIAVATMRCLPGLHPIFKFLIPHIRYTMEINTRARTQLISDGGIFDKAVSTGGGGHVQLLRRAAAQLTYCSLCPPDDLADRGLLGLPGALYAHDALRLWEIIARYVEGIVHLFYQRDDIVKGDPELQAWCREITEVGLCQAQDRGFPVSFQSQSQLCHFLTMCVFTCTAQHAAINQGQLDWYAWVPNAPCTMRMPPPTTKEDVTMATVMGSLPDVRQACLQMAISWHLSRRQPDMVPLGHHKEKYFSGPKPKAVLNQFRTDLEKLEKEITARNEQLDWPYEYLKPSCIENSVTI
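Hydroperoxide product was detected by ferrous iron/xylenol orange as the 573 to 405 nm absorbance ratio. Arachidonic acid at 40 uM (final) was turned over for 30 min at room temperature by 150 nM human 12hLO, pH 7.0 Hepes buffer, after 15 min compound preincubation.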
A number is an active result; n = inactive; u = inconclusive; x = not tested or not shown; ! = not confirmed by another sample; [ ] = remark or other dose. The sample as a whole holds a higher share of hits than the screen did. Calls follow the shape of the dose curve; as a rule, active = well fitted curve in the direction sought with a large enough effect; inconclusive = small, poorly fitted or top-dose-only effect, or another doubt; inactive = no such curve, though single readings can be large; an effect the other way counts as inactive or inconclusive.

SMILES | VDR inhibitor | G9a block | Glioma ERSR ind | Sfp inh | ALOX12 inh
CCOC(=O)C(=NCCCN(C)C)NNc1cc(C(F)(F)F)ccc1Cl | n | 40µM | n | n | u
CCN(CCCNC(=O)COc1cc(=O)n(C)c2ccccc12)c1cccc(C)c1 | n | 35µM | n | n | n
Cc1ccc(/C=N/NC(=O)Cn2cnc3c2c(=O)n(C)c(=O)n3C)s1 | n | n | n | n | n
COCCSc1nc2c(c(=O)[nH]c(=O)n2C)n1CCCc1ccccc1 | u | x | n | u | 28µM!
COc1ccccc1NC(=O)C1CC2CCC1C2 (stereo not drawn) | x | x | x | x | n
Cc1cccc(OCCCC(=O)Nc2ccc(Br)cc2)c1 | n | n | n | n | n
CCOc1cc(/C=C2/SC(=S)N(Cc3ccccc3)C2=O)ccc1O | n | 45µM | n | n | u
N#CC(C#N)=C1C=CC=CN1/C(=C\c1ccccc1)C(=O)c1cccs1 | u | 1.12µM | n | 2.24µM | n
O=C(NC1CCN(Cc2cccc(C(F)(F)F)c2)CC1)C1CCCCC1 | x | x | x | x | n
COc1ccc(Nc2nc(-c3sc(NC(C)=O)nc3C)cs2)cc1 | x | 40µM | x | 40µM | x
COCC1CN(C(C)=O)CC12CCN(C(=O)C1CNC1)CC2 (stereo not drawn) | x | x | x | x | 25µM
O=C1N[C@@H]2CCN(S(=O)(=O)c3ccccc3)[C@@H]2C(=O)N1c1ccc(Oc2ccccc2)cc1 | x | x | x | x | n
Nc1cccc(OCC2CCCO2)c1 (stereo not drawn) | x | x | x | x | 7.1µM
NC(=O)CO[C@@H]1CO[C@H]2[C@@H]1OC[C@@H]2NC(=O)Nc1cccc2ccccc12 | x | x | x | x | n
Cc1cc(C)n(CCc2c(-c3ccccc3)ncn2CCCc2cccnc2)n1 | x | x | x | x | n
O=C(O)C1C2C=CC(CC2)C1C(=O)O (stereo not drawn) | n | 44.7µM | n | 39.8µM | n
Cc1cccc(C)c1Nc1nnc(SC/C(O)=C(\C#N)c2nc3ccccc3[nH]2)s1 | n | 14.1µM | n | n | n
CSc1ccccc1NC(=O)c1cnccn1 | n | 25µM | n | n | u
Cc1nc2nc(C(F)(F)F)[nH]n2c(=O)c1Cc1ccc(Br)cc1 | x | x | x | x | n
COC(=O)CNC(=O)c1ccc(NS(=O)(=O)c2cc([N+](=O)[O-])ccc2Cl)cc1 | n | 56µM | n | n | n
C[C@@H](C(=O)O)[C@H]1C[C@]1(C)[C@H](NC(=O)OCc1ccccc1)c1ccccc1 | n | 79µM | n | n | n
Cc1ccc(-c2csc(/C=C/c3cccc(O)c3)n2)cc1 | x | x | x | x | 7.1µM
N#Cc1ccc2c(C=O)c[nH]c2c1 | x | x | x | x | n
COCCn1c(SCCCc2ccccc2)nc2c1c(=O)[nH]c(=O)n2C | n | 50µM | n | n | n
COc1cc(-c2nc(-c3cccc(Br)c3)no2)cc(OC)c1OC | x | x | x | x | n
SMILES | VDR inhibitor | G9a block | Glioma ERSR ind | Sfp inh | ALOX12 inh
O=c1c2ccccc2nc(-c2ccco2)n1/N=C/c1ccccc1O | n | n | n | n | n
O=C(COC(=O)c1c2c(nc3ccccc13)CCCC2)c1ccc(Oc2ccc(Cl)cc2[N+](=O)[O-])cc1 | x | x | x | x | n
Cc1ccc(N2CN(CCN3CCOCC3)Cn3c2nc(C)c(C)c3=O)cc1C | x | x | x | x | n
C/[N+]([O-])=C\CC(=O)c1ccc(-c2ccccc2)cc1 | n | 14µM | n | n | n
CN1CC(=O)N(C2CNC2)Cc2c(NC3CCCC3)ncnc21 | x | x | x | x | n
CN(Cc1ccc(F)cc1F)C(=O)c1cc(Br)ccc1O | x | x | x | x | 10µM
O=C(O)c1cccc(Cl)n1 | n | 40µM | n | n | n
CSc1ccc(/C=C/C(=O)c2ccc(NC(=O)c3ccccc3)cc2)cc1 | x | x | x | x | n
Cc1cc2c(c(=O)n1Cc1cccnc1)C(Cc1ccccc1)C(C#N)=C(N)O2 (stereo not drawn) | n | u | n | n | n
CN(C)S(=O)(=O)c1cccc(NC(=O)CSc2nc3ccccc3n2-c2ccccc2)c1 | n | 79.4µM | n | n | n
CCNC(=O)C1CCCN(C(=O)CCc2c(C)c3ccc(OC)cc3oc2=O)C1 (stereo not drawn) | x | x | x | x | n
Cc1nn(Cc2ccccc2)c(Cl)c1C(=O)NCc1ccc(C)n1C | n | u | n | n | n
O=C(CSc1ccc2nnc(-c3ccncc3)n2n1)Nc1nccs1 | n | 50µM | n | n | n
O=C1CN(C(=O)c2ccc(Br)o2)C(c2ccc(F)cc2)c2cc(Cl)ccc2N1 (stereo not drawn) | n | u | n | n | n
COCCn1c(SCC(=O)c2ccc3c(c2)OCCO3)nnc1C(C)C | n | 18µM | n | u | u
Cc1ccc(C)c(NC(=O)COC(=O)Cn2cnc3c2c(=O)n(C)c(=O)n3C)c1 | x | x | x | x | n
CCOC(=O)c1cc(S(=O)(=O)N(C)c2ccccc2)[nH]n1 | n | u | n | x | n
Cc1ccccc1OCC(O)Cn1c(SC(C)C)nc2c1c(=O)[nH]c(=O)n2C (stereo not drawn) | u | 3.5µM | n | 56µM | u
O=C(CSc1ccc(Br)cc1)N1CCOCC1 | n | n | n | n | n
COc1cc2c(cc1OC)-c1cc(Nc3ccc(N(C)C)cc3)nc(=O)n1CC2 | n | 14µM | n | n | u
CCCn1cc(-c2ccncc2)cc1C(=O)NCc1cccc(F)c1 | x | x | x | x | n
Cc1cc(C(F)(F)F)n(-c2nc(C(=O)NN)cs2)n1 | n | n | n | n | n
COc1ccc(N2Cc3ccccc3C2=O)cc1 | n | n | n | n | n
O=[N+]([O-])c1ccc(Cl)cc1NCc1cccnc1 | n | x | n | x | n
Cc1noc2nc(C(C)C)cc(C(=O)NC3CCCc4c3[nH]c3c(Cl)cccc43)c12 (stereo not drawn) | x | x | x | x | n
SMILES | VDR inhibitor | G9a block | Glioma ERSR ind | Sfp inh | ALOX12 inh
Cc1ccc(-c2nc3cccc(C)n3c2Nc2ccc3c(c2)OCO3)o1 | n | 18µM | n | x | u
N#Cc1c(SCC(=O)Nc2cccc(F)c2)sc2c(O)cc(=O)[nH]c12 | n | u | n | 56µM | u
Cc1ccccc1Nc1nnc(SCc2cc([N+](=O)[O-])cc3c2OCOC3)s1 | n | u | n | n | n
CC(C)N(C(=O)CSc1nnc(-c2cc3ccccc3cc2O)n1Cc1ccco1)C(C)C | n | 13µM | n | n | n
CC(C)(C)c1ccc(-c2nc(C#N)c(NCc3cccnc3)o2)cc1 | n | 40µM | n | n | n
COc1cc(NS(=O)(=O)c2ccc3[nH]c4c(c3c2)CCCC4)cc(OC)c1OC | n | u | n | x | u
CCOC(=O)c1cc2occc2n1CC(=O)N1CCCc2ccccc21 | n | u | n | 79µM | n
COc1ccc(NC(=O)CSc2nnc(C3CC3)n2C)cc1 | 28µM | n | n | n | n
S=C(NCc1ccccc1)N/N=C/c1ccccn1 | x | x | x | x | n
COc1cccc(CN2CCCC3(C2)NC(=O)c2ccccc2O3)c1 (stereo not drawn) | x | x | x | x | n
CN(C)CCCN(Cc1cccc2ccccc12)Cc1cccc2ccccc12 | x | x | x | x | 5µM
N#CC1=C(N)Oc2cc(O)c(Cl)cc2C1c1ccccc1F (stereo not drawn) | n | 50.1µM | n | n | u
CCc1cc(-c2n[nH]c(C)c2-c2nc3ccccc3s2)c(O)cc1OCC(=O)NN | n | u | n | n | n
CCn1cc(CNC(=O)c2cc(-c3ccc(C)cc3)nc3c(C)cccc23)cn1 | x | x | x | x | n
CCN(CC)CC(=O)c1ccc(-c2ccccc2)cc1 | 40µM | u | n | n | n
COc1ccccc1-c1cc(Nc2ccn[nH]2)ncn1 | 45µM | n[0.501 µM] | n | n | n
CCCCc1nn2cc(-c3cccc(Br)c3)nc2s1 | x | x | x | x | n
